Assay results reported in PubChem BioAssay AID588342 (National Center for Advancing Translational Sciences (NCATS), 2011).
The campaign covered roughly 360,000 compounds. About 25,000 (6.9%) were called active. Roughly 9% stayed inconclusive and do not appear here. The list comes from a sample in which actives are over-represented; it also holds similar structures and randomly drawn compounds. Unmarked numbers belong to inactive results. Calls follow the shape of the dose curve; as a rule, active = well fitted inhibition curve with a large enough effect; inconclusive = small, poorly fitted or top-dose-only effect; inactive = flat fitted curve, though single readings scatter.

Target: Luciferin 4-monooxygenase (Photinus pyralis) (UniProt P08659)
Sequence (P08659 whole entry, looked up): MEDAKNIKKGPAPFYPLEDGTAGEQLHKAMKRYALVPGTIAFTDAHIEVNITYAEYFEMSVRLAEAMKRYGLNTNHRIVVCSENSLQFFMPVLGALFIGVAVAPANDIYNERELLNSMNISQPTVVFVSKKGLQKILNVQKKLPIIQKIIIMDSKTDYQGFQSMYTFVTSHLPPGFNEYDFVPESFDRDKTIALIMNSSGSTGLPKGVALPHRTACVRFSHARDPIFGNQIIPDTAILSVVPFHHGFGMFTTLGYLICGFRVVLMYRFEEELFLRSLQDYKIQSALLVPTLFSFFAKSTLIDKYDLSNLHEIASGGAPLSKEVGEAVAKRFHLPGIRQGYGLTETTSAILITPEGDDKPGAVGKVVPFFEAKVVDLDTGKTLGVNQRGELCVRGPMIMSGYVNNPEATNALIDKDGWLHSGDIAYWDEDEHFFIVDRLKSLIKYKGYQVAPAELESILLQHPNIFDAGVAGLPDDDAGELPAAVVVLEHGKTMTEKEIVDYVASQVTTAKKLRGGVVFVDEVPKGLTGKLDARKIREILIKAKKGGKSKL
Experiment: qHTS profiling assay for firefly luciferase inhibitor/activator using purifed enzyme and Km concentrations of substrates (counterscreen for miR-21 project); also: nearly all actives have a fitted effect of over 55% in size;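 as to activity change, negative = inhibition: plate controls were vehicle for no effect and reference inhibitor for full effect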
Details: purified FLuc, luminescence inhibition; series mostly up to 57.5 µM; activity change, negative = inhibition: at the top concentration
How it was run: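 Biochemical qHTS of compounds, final roughly 60 µM downward over six points, against 10 nM purified firefly luciferase using Km concentrations of substrates (10 uM D-luciferin, 10 uM ATP) in Tris acetate pH 7.5 buffer; luminescence output.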
Potency is read from the fitted curve at half-maximal effect.

| Compound | activity change, negative = inhibition [%] | Potency |
| --- | --- | --- |
| Cc1cccc(OCCSc2nc3ccc(NC(=O)COc4ccccc4C)cc3s2)c1 | -4.35 |  |
| CCCc1nc(NCc2ccc3c(c2)OCO3)c2nnn(Cc3ccccc3Cl)c2n1 | -0.879 |  |
| CCOc1ccc(C2C(=O)N(C3CCCCC3)CC(=O)N2CCC2=CCCCC2)cc1OC (configuration not stated) | 0.188 |  |
| Cc1ccc(NC(=O)COC(=O)CN2CCCCCC2=O)c(C)c1 | 2.69 |  |
| C#CCSc1nnc(-c2sc3ccccc3c2Cl)o1 |  | 5.36 µM (active) |
| CCOC(=O)c1ccc(NC(=O)CC2C(=O)N(c3cccc(OC)c3)C(=O)N2C2CCCCC2)cc1 (configuration not stated) | -2.48 |  |
| CCCCC(CC)C(=O)Nc1ccc(Cl)cn1 (configuration not stated) | -1.5 |  |
| Cc1cccc(N2CCN(C(=O)c3cnc(N4CCCC4)nc3C)CC2)c1C | 2.04 |  |
| CCOC(=O)c1cc2cc3ccccc3cc2oc1=O |  | 9.53 µM (active) |
| COc1ccc(-c2nc(CN3CCC(C(=O)NCCN(CC(C)C)CC(C)C)CC3)c(C)o2)cc1OC | -5.23 |  |
| CC(C)Oc1ccc(S(=O)(=O)N2CCOCC2)cc1NC(=O)C1CCCC1 | 0.0682 |  |
| COc1cccc(C(=O)NC(=O)Nc2ccc(-c3cc(C(F)(F)F)nn3-c3ccccc3)cc2)c1 | -3.37 |  |
| COc1ccc(OCCCC(=O)Nc2cccc(S(=O)(=O)N3CCCCCC3)c2)cc1 | -12.1 |  |
| Cc1ccccc1CNC(=O)C1CCCN(S(=O)(=O)N(C)c2ccc(F)cc2)C1 (configuration not stated) | 4.61 |  |
| CCCOC(=O)Nc1ccccc1C(N)=O | 3.69 |  |
| CCOc1ccc(C(=O)CCN2CCOCC2)cc1 | 1.6 |  |
| CCOc1cc(/C=C/C(=O)OCC(=O)NCCN2C(=O)CSC2=O)ccc1OCC(C)C | 0.543 |  |
| CCOC(=O)c1ccc(NC(=O)c2nc(SCc3ccc(F)cc3)ncc2Cl)cc1 | -7.43 |  |
| Cc1ccc(C(=O)/C=C/Nc2ccc(S(=O)(=O)Nc3onc(C)c3C)cc2)cc1 |  | 15.1 µM (active) |
| Oc1ccc(-n2nnnc2SCc2c(F)cccc2Cl)cc1 | -3.56 |  |
| Cc1cccn2c(=O)c(C(=O)NC(C)c3ccccc3)cnc12 (configuration not stated) | -2.31 |  |
| CCc1nnc2c3ccccc3nc(N3CCN(c4ccc(C)cc4C)CC3)n12 | -1.42 |  |
| Cc1noc(C)c1COc1ccc2ccc(=O)oc2c1 | 0.0642 |  |
| CCc1ccc(-c2cc(C(=O)NN3CCN(C)CC3)c3ccccc3n2)cc1 |  | 2.69 µM (active) |
| CN(C)c1ccc(NC(=O)CSc2nc(-c3ccco3)cc(C(F)(F)F)n2)cc1 | 2.16 |  |
| Cn1cc(-c2ccccc2)cc(C#N)c1=O | 2.58 |  |

| Compound | activity change, negative = inhibition [%] | Potency |
| --- | --- | --- |
| O=C(Nc1cccnc1Oc1ncnc2cc(Cl)ccc12)c1ccc(F)cc1 | -2.02 |  |
| Cc1cc(C)c(OCC(=O)N/N=C/c2ccco2)c(C)c1 | 4.89 |  |
| Cc1c(Cl)cnc(NC(=O)COC(=O)c2ccc(S(=O)(=O)NCc3ccco3)cc2)c1Cl | -2.56 |  |
| COc1cc(-c2nn3c(-c4cccc(C)c4)nnc3s2)cc(OC)c1OC | 7.07 |  |
| Cc1cc2cc3c(N)[nH]nc3nc2cc1C |  | 4.78 µM (active) |
| Cc1ccc(NC(=O)C2CC(=O)N(c3ccc4c(c3)OCCO4)C2)cc1S(=O)(=O)N1CCCCCC1 (configuration not stated) | 2.14 |  |
| O=C(Cc1cccs1)Nc1ccc([N+](=O)[O-])cc1 | -12.9 |  |
| O=C(c1ccc(F)cc1)n1cc(C(=S)N2CCOCC2)c2ccccc21 | -16.4 |  |
| CCOc1ccc(CCNC(=O)c2c(C)oc3ncn(C)c(=O)c23)cc1 | -15.7 |  |
| COc1ccc(C(=O)N2CCN(c3ncccn3)CC2)cc1S(=O)(=O)N1CCOCC1 | 1.48 |  |
| CCOc1ccccc1NC(=O)Cn1nnc(C(=O)Nc2ccc(C)c(C)c2)c1N | -8.7 |  |
| Cc1c(NS(=O)(=O)c2cc(C(=O)NCCc3ccc(F)cc3)cc(Cl)c2Cl)c(=O)n(-c2ccccc2)n1C | 0.627 |  |
| O=C(O)C1CCCN1S(=O)(=O)c1ccc(Br)cc1 (configuration not stated) | -2.95 |  |
| CCn1c(CNC(=O)c2ccco2)nnc1SCC(=O)Nc1cccc(F)c1 | 4.49 |  |
| CCCNS(=O)(=O)c1ccc(CCC(=O)NCc2cccnc2)cc1 | -1.83 |  |
| COC(=O)c1c(-c2ccc(C)cc2)csc1N | 0.678 |  |
| Cc1nnc(N2CCCC(C(=O)NCCN(C)C)C2)c2nn(-c3ccccc3)c(C)c12 (configuration not stated) | -2.09 |  |
| Cc1ccc(CN(C(=O)c2ccccc2[N+](=O)[O-])c2ccccn2)cc1 | 2.1 |  |
| Cc1ccc(NC(=S)Nc2ncccc2C)c(C)c1 |  | 6.75 µM (active) |
| Cc1cc(C)nc(N/N=C/c2ccc([N+](=O)[O-])o2)n1 | -13.7 |  |
| COc1ccc(-c2nc(S(=O)(=O)c3ccccc3)c(N3CCCCC3)o2)cc1 | -1.77 |  |
| COc1ccc(S(=O)(=O)N(CC(=O)N/N=C/c2ccc(C(=O)O)cc2)Cc2ccccc2)cc1OC | 2 |  |
| CCOc1ccc(S(=O)(=O)c2cn(Cc3ccccc3)c3ccc(OCC)cc3c2=O)cc1 | 0.46 |  |
| CCc1c(C)sc(NC(=O)c2cccs2)c1C(N)=O |  | 6.75 µM (active) |
| O=C(COC(=O)Cn1[nH]c(=O)c2ccccc2c1=O)Nc1ncc(Cl)cc1Cl | -0.206 |  |
| CCCCn1nc(C(=O)OCC(=O)Nc2sccc2C(N)=O)c2ccccc2c1=O | -1.34 |  |

| Compound | activity change, negative = inhibition [%] | Potency |
| --- | --- | --- |
| Cc1cc2nc(SCCN3CCOCC3)[nH]c2cc1C |  | 19 µM (active) |
| S=C(NCCc1ccccc1)NCc1ccccc1Cl | -5.36 |  |
| CCN(Cc1ccccc1)S(=O)(=O)c1ccc2c(c1)CCCN2C(C)=O | -8.62 |  |
| CC(C)CN(C(=O)c1ccc2c(c1)OCO2)C1CCS(=O)(=O)C1 (configuration not stated) | 0.66 |  |
| Cc1ccc(NC(=O)CSc2nc3c(c(=O)[nH]2)CN(Cc2ccc4c(c2)OCO4)CC3)cc1C | -1.68 |  |
| COc1cccc(Nc2nnc(SCC(=O)N3CC(=O)Nc4ccccc43)s2)c1 |  | 21.3 µM (active) |
| COc1ccc(OC)c(CN2CCN(C(=O)CNC(=O)c3cc(C)cc(C)c3)CC2)c1 | 0.562 |  |
| COc1ccc(CCNC(=O)c2ccc3c(c2)nc(C)n3-c2ccc(Br)cc2)cc1OC | -2.6 |  |
| CCC(=O)N1CCc2cc(CNS(=O)(=O)c3ccc(Br)s3)ccc21 | -16.4 |  |
| COc1ccc(/C=N/NC(=O)c2ccc3c(c2)OCCO3)c(OC)c1 |  | 9.53 µM (active) |
| COc1ccc(C)cc1-n1c(-c2ccc(C)cc2)cc2c1CC(C)(C)CC2=O | 5.93 |  |
| O=S(=O)(Nc1ccc(-n2cnnn2)cc1)c1ccc(Cl)cc1 | 6.33 |  |
| CC1=NNC(=O)C1CCC(=O)N/N=C\c1ccc(Cl)c(Cl)c1 (configuration not stated) | -6.92 |  |
| O=C(c1cc(-c2ccc(O)cc2)on1)N1CCCc2ccccc21 |  | 16.9 µM (active) |
| Cc1ccc2oc(=O)c3cnn(CC(=O)NCc4ccccc4Cl)c3c2c1 | 0.217 |  |
| O=C(Cn1nnc2ccccc2c1=O)Nc1cc(C(F)(F)F)ccc1N1CCOCC1 | -0.915 |  |
| O=C1C=C(NCCNc2c(F)c(F)c(CO)c(F)c2F)CCC1 | 1.96 |  |
| Cc1ccc(/C=N/NC(=O)CN2CCN(Cc3ccccc3)CC2)s1 | -3.1 |  |
| O=C(Nc1ccccc1C(=O)NCC1CCCO1)c1ccccc1F (configuration not stated) | -2.21 |  |
| CN(CC(=O)Nc1ccc(Cl)cc1)C(=O)c1ccc(COc2ccccc2)cc1 | 7.64 |  |
| CCCCC(=O)Nc1cc(C)c2c(=O)oc3ccccc3c2n1 | -17.8 |  |
| Cc1cc(C)c(NC(=O)CS(=O)CC(=O)Nc2cccnc2)c(C)c1 (configuration not stated) | 0.546 |  |
| CN(C)S(=O)(=O)N1CCC(Oc2cccc(C(=O)NCCCC3CCCC3)c2)CC1 |  | 16.9 µM (active) |
| Nc1ccc(-c2sc(N)nc2-c2ccccc2)cc1 | -1.44 |  |
| CCCCS(=O)(=O)c1oc(-c2cccs2)nc1S(=O)(=O)c1ccccc1 | -0.854 |  |
| COc1ccc(NC(=O)c2sccc2SCC#N)cc1 |  | 13.5 µM (active) |

| Compound | activity change, negative = inhibition [%] | Potency |
| --- | --- | --- |
| Cc1ccc(CN2CC(C(=O)NNC(=O)Cn3ccc(C(F)(F)F)n3)CC2=O)cc1 (configuration not stated) | 4.2 |  |
| COC(=O)c1ccc(NCC(=O)c2ccccc2)cc1 |  | 1.51 µM (active) |
| CC12CCC(=O)N1C(C(=O)Nc1ccc(F)c(F)c1F)CS2 (configuration not stated) | -0.97 |  |
| CCOc1ccc(N2CC(c3nc4ccccc4n3CCOc3ccc(OC)cc3)CC2=O)cc1 (configuration not stated) | -3.28 |  |
| Cn1cccc1/C=N/NC(=O)CNc1cccc2ccccc12 | -17 |  |
| O=C(Nc1ccc(N2CCOCC2)cc1)c1ccc2c(c1)OCO2 |  | 10.7 µM (active) |
| Cc1ccc(C(=O)NCCc2nnc(SCC(=O)Nc3cccc(C(=O)O)c3)n2C)cc1 |  | 10.7 µM (active) |
| COC(C[C@H](O)CC(=O)COCc1ccccc1)OC | -2.58 |  |
| Cc1c(/C=N/N2C(=O)C3C4C=CC(C4)C3C2=O)c2ccccc2n1C (configuration not stated) | 1.31 |  |
| Brc1cccc(-c2nnn3c2nc(NC2CCCCC2)c2ccccc23)c1 | -2.51 |  |
| COc1ccc(/C=C2\N=C3CCCN3C2=O)cc1 |  | 15.1 µM (active) |
| CCOc1ccc(-c2cc(C)n3nc(C(=O)Nc4ccc(C)c(C)c4)cc3n2)cc1 | 2.77 |  |
| Fc1cc(F)c2nc(Nc3nc4c(F)cccc4s3)sc2c1 |  | 4.78 µM (active) |
| CCC(=O)N1c2ccccc2CC1C(=O)N1CCN(c2cccc(OC)c2)CC1 (configuration not stated) | 1.83 |  |
| Cc1ccccc1CNC(=O)C(=O)NCC(c1cccs1)S(=O)(=O)c1cccs1 (configuration not stated) | -9.18 |  |
| COc1cc(OC)cc(-c2nc3nc(C)c(CCC(=O)Nc4ccc(C)cc4)c(C)n3n2)c1 | 0.756 |  |
| CCn1c(SCC(=O)Nc2nccs2)nnc1-c1ccco1 | -1.53 |  |
| COC(=O)c1cc(NC(=O)CCS(=O)(=O)c2cc(Br)cc3c2N(C(=O)C2CC2)CC3)cc(C(=O)OC)c1 | -5.07 |  |
| COc1ccc(CNC(=O)C2=Cc3cccc(OC)c3OC2)cc1OC | 0.464 |  |
| O=C(Nc1ccc2c(c1)OCCO2)C1CCCN(c2ncccn2)C1 (configuration not stated) |  | 0.953 µM (active) |
| CCN(c1ccc(Cl)cc1)S(=O)(=O)c1nnc(NC(=O)c2ccco2)s1 | -0.0682 |  |
| COc1ccc(NC(=O)c2cc3cc(C)ccc3n2C)cc1 | -4.75 |  |
| Cc1nnc(NC(=O)C(c2ccccc2)c2ccccc2)s1 | -1.25 |  |
| Oc1ccc(N=Cc2sc3ccccc3c2Cl)cc1 |  | 5.36 µM (active) |
